Pf Dd2 growth – inhibitors of Plasmodium falciparum Dd2 growth | P. falciparum Dd2 growth, SYBR Green, 72 h | Potency, µM (series often up to 28.9 µM), actives largely listed as inhibitors | hit rate 4.3% among 120,000 | AID 1347417; active = well fitted inhibition curve with a large enough effect; note: nearly all actives have a fitted effect of over 65% in size
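Readout: SYBR Green fluorescence, 485 nm excitation, 535 nm emission, after ~16 h lysis at 37C. Before that, Dd2-infected red cells (2.5% hematocrit) grew 72 h with compound, 29 uM top final concentration.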
A number is an active result; – = inactive; [ ] = dose if it differs, or a comment. Many of the other results were omitted from the sample, so hits are more common in it than they were.

SMILES | Pf Dd2 growth
O=C(CCC1CCN(S(=O)(=O)c2ccccc2F)CC1)NCc1ccncc1 | –
CN1c2cc(C(=O)Nc3ccccc3)ccc2C(=O)N2CCCCC21 (stereo not given) | –
CC(=O)Nc1ccc(CN2CCC3(CC2)COc2ccccc2NC3=O)cc1 | –
COc1cc(NC(=O)Cn2c(-c3ccc(F)cc3)nc(C)c(CCO)c2=O)cc(OC)c1 | 11µM
CCCCn1cc(S(=O)(=O)c2ccc(C)c(C)c2)c(=O)c2cc(F)c(N3CCCC(C)C3)cc21 (stereo not given) | –
CCOc1ccc(-c2cn3c(n2)sc2cc(C(=O)NCCCN(CC)CC)ccc23)cc1 | 2.8µM
CC1=C[C@@H](CN2CCC(C(N)=O)CC2)[C@H](C(C)C)C[C@H]1Cc1nnc(-c2ccccc2F)o1 | –
COc1ccc(CCN2CCC(CN(C)C(=O)C3CCCCO3)CC2)cc1 (stereo not given) | –
CCS(=O)(=O)N1CCCC(Cc2ncc(C)n2Cc2ccc(F)cc2)C1 (stereo not given) | 1.8µM
COc1cc2c(cc1OC)C(CNC(=O)c1ccccc1C)N(C(=O)Nc1cccc(C)c1)CC2 (stereo not given) | –
O=C(O)c1ccc(C2CCCN(C(=O)c3cccc4cccnc34)C2)cc1 (stereo not given) | –
COc1ccc(C(=O)Nc2ccc(-c3noc([C@@H]4CCCN4Cc4ccc(Cl)cc4)n3)cn2)cc1 | 11µM
CC(=O)c1cccc(NC(=O)c2sc3nc4c(cc3c2N)CCCC4)c1 | –
COc1ccc(Cn2c(SCc3ccc(C(=O)NCCc4ccccc4)cc3)nc3cccnc32)cc1 | 13µM
Cc1ccc(-c2ccc3nnc(CNC(=O)C4(c5ccccc5)CC4)n3n2)cc1 | –
COC[C@H]1CCCN1Cc1nc(C2(O)CCN(C(=O)Nc3ccc(F)cc3)CC2)cs1 | –
Cc1ccc(-c2noc(C3CCN(C(=O)CC(C)C)CC3)n2)nn1 | –
CCOC(=O)c1cc(OC(=O)c2ccc(OC)cc2)n(-c2ccccc2)n1 | –
O=C1NC2(CCN(C(=O)c3ccccc3F)C2)N=C1c1ccncc1 (stereo not given) | –
CC(=O)N1CCC(N2CCC3(CC2)CC(C(=O)N2CCOCC2)N(C)C3)CC1 (stereo not given) | –
O=C(/C=C/c1ccccc1)Nc1nc2n(n1)C(c1ccc(Cl)cc1)C=C(c1ccccc1)N2 (stereo not given) | 11µM
Cc1ccc(Cc2nc3ccccc3nc2SCC(=O)N2CCN(c3ccc(F)cc3)CC2)cc1 | –
COc1ccccc1N1CCN(C(=O)C[C@@H]2CCNC[C@@H]2Cc2cc(COc3ccccc3)on2)CC1 | –
CCOc1ccccc1CN1CCC2(CCN(C(=O)C3CC3)CC2)Oc2ccccc21 | –
CCOC(=O)c1cccc(NC(=O)N2CC[C@@H](CC(=O)Nc3nccs3)[C@@H](CC)C2)c1 | –
SMILES | Pf Dd2 growth
COc1ccnc(-c2nnc3ccc(NC4CCOCC4)nn23)c1 | –
O=C1C[C@@H]2CCN(C(=O)COc3ccccc3)C[C@@H]2CCN1CCN1CCOCC1 | –
CCc1cn(C[C@H](NCC(C)(C)C)C(=O)O)c(=O)[nH]c1=O | –
Cc1ccc(S(=O)(=O)N(CC(=O)NCCSc2ccc(Cl)cc2)c2cccc(Cl)c2)cc1 | –
CN(C)c1ccc(CN2CCC3(C2)C(=NC2CCCCC2)NC(=O)N3c2cc(F)cc(F)c2)cc1 (stereo not given) | 10µM
COc1ccc(OC)c(NC(=O)Cn2cnc3sc(C)c(S(=O)(=O)N4CCN(c5ccccc5OC)CC4)c3c2=O)c1 | 11µM
CS(=O)(=O)N1CCC(c2nnc3n2C(C(=O)O)CC3)CC1 (stereo not given) | –
COC(=O)c1ccc2nc(C[C@@H]3C[C@@H](C(C)C)[C@H](CNS(=O)(=O)c4ccccc4)C=C3C)[nH]c2c1 | 10µM
CCCN(CC1CCOC1)S(=O)(=O)c1cccs1 (stereo not given) | –[5.79 µM]
O=C(c1cnccn1)N1CCC(N2C(=O)C(O)C23CCCCC3)CC1 (stereo not given) | –
COc1ccc2[nH]cc(CCNC(=O)Nc3c(C)cccc3C)c2c1 | –
O=C(NCc1ccc(F)cc1)C1CCN(C(=O)c2ncn3c2COC(c2ccccc2)C3)CC1 (stereo not given) | –
COc1ccc(C(=O)N2CCC3(CC2)N=C(c2cccc(Br)c2)NO3)cc1F | –
COC(=O)c1ccc2c(c1)nc1n2[C@@H](CNCc2ccc(S(C)(=O)=O)cc2)COC1 | –
CN1CCN(S(=O)(=O)c2ccc(F)cc2)CC12CCNC(=O)CC2 (stereo not given) | –
O=C(O)CCCC(=O)N1Cc2ccccc2CC2(CCCN2Cc2ccccc2)C1 (stereo not given) | –
Cn1c(CN2CCN(c3cnccn3)CC2)nnc1C1CC(N)C1 (stereo not given) | –
O=C(c1ccccc1F)N1CCn2c(nn(-c3ccc([N+](=O)[O-])cc3)c2=O)C1 | –
CCOc1ccccc1C1C(C(N)=O)=C(C)Nc2nc(-c3ccccc3Cl)nn21 (stereo not given) | –
COc1ccc(C(=O)N2CCC(C(NC(=O)c3cccc(OC)c3)C(=O)N3CCCC3)CC2)cc1 (stereo not given) | –
O=C(c1ccccc1OC1CCN(C2Cc3ccccc3C2)CC1)N1CCCCC1 | –
CNC(=O)[C@H]1C[C@H](Oc2cccnc2)CN1S(=O)(=O)c1ccccc1 | –
CCN1C(=O)C2CC3(CCN(Cc4cn(C)c5ccc(OC)cc45)CC3)CN2C1=O (stereo not given) | –
COc1ccc(-c2noc(CN3CCN(c4ccccc4OC)CC3)n2)cc1OC | –
Cc1noc(C)c1-c1cc(-c2ccccc2O)cn2cncc12 | 14µM
SMILES | Pf Dd2 growth
CC(C)Oc1ccc(CNC(=O)CCCN2C(=O)CCn3nc(-c4cccn4C)cc32)cc1 | –
COc1cccc(NC(=O)N2CC(C(=O)N(C)C)C3(CCOCC3)C2)c1 (stereo not given) | –
CN1C(=O)[C@H]2CN(Cc3c[nH]c4ccccc34)C[C@H]2C1=O | –
CC(C)c1ccc(CN2CC(CNC(=O)c3cnn(C)c3)C3(C2)CN(c2ccccc2)C3)cc1 (stereo not given) | –
COc1ccc(CN2CCC3(Cc4ccccc4NC3=O)C2)cc1 (stereo not given) | 10µM
COc1ccc(NC(=O)c2nn(C)c3c2CSc2ccc(C)cc2-3)cc1OC | –
COCCNC(=O)c1cc(-c2ccc(OC)cc2)nc2c1c(C)nn2-c1ccccc1 | –
Cc1cc(C)cc(N2CCC(NC(=O)c3ccc4[nH]ccc4c3)C2=O)c1 (stereo not given) | –
Cc1ccc(OCc2nc(C3CCN(C(=O)c4ccncc4)CC3)no2)cc1 | –
COc1cccc(C(=O)NC(C(=O)N2CCCCC2)C2CCN(C(=O)c3cccc(F)c3)CC2)c1 (stereo not given) | 8.91µM
O=C(c1ccc2c(c1)OCO2)N1CCN(c2cc(-c3cccs3)[nH]n2)CC1 | –
C=Cc1ccc(Cn2c(C(=O)O)c(CNCc3ccccc3)c3ccc(OC)cc32)cc1 | 11µM
CN1CCc2nc3sc(C(=O)Nc4cccc(C#N)c4)c(N)c3cc2C1 | –
CNC(=O)[C@@H]1CN(S(=O)(=O)c2cc(F)ccc2C)C[C@H]1C1CCN(C)CC1 | –

Screening data: PubChem, National Center for Advancing Translational Sciences (NCATS)
